Mcl1 Bid PPI = disrupts binding of human Mcl-1 to Bid peptide. Q07820. AID 1021. inhibition, % at 21.7 µM. 220,000 tested, 0.97% active. TR-FRET Mcl-1/Bid-Dy647 peptide binding, 1536-well;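 active means compounds that cut the binding signal by more than half at the single screening dose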;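 further: His-tagged Mcl-1 with europium anti-His antibody binding Bid BH3 peptide; 0% = Mcl-1 plus peptide wells and 100% = peptide-only wells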
Target sequence (Q07820 whole entry, looked up): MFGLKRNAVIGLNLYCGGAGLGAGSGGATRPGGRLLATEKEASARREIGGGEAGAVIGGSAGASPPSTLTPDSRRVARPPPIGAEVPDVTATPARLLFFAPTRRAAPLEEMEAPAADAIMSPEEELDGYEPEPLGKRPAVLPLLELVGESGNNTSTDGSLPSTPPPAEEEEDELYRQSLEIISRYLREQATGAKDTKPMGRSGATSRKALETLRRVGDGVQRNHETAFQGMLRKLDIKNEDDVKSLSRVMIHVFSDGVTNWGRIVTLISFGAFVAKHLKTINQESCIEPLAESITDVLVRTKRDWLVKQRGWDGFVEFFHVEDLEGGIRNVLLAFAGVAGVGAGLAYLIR
Mcl-1 Bim block = inhibitors of Bim-Mcl-1 interaction, human; Bead-based flow cytometry, Bim peptide-Mcl-1 binding; inhibition, % at 10 µM; 190,000 tested, 0.1% active; in the data active means inhibition above about 40%;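 further: 0% = no compound tracer wells and 100% = peptide blocker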
eIF4E 4G PPI = blocks eIF4E binding to eIF4G. P63073+Q04637. TR-FRET eIF4E-eIF4GI(517-606) binding, 2 h. inhibition, % at 21.7 µM. 220,000 tested, 0.37% active;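 active means inhibition above about 30%, limit read from the data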;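 further: 0% = full FRET control wells and 100% = background wells lacking eIF4GI fragment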
Mcl1-Noxa inh = disrupts binding of human Mcl-1 to Noxa peptide; TR-FRET Mcl-1/Noxa peptide binding, 2 h; 220,000 tested, 1.5% active; Q07820; inhibition, % at 21.7 µM;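 active means compounds that cut the protein-peptide binding signal by more than 50% relative to plate controls in a single-dose test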;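 further: His-tagged Mcl-1 with rhodamine Noxa BH3 peptide and terbium anti-His antibody; 0% = Mcl-1 plus Noxa peptide wells and 100% = peptide-only wells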
14-3-3 Bad inh = disrupts binding of bovine 14-3-3 zeta to phospho-Bad peptide; P63103; TR-FRET 14-3-3zeta/Dy647-pBad peptide displacement, 1 h; inhibition, % at 21.7 µM; 220,000 tested, 0.71% active; AID 781;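 active means inhibition above about 70%, limit read from the data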;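 further: 0% = full 14-3-3 plus peptide FRET controls and 100% = background without 14-3-3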
Target sequence (P63103 whole entry, looked up): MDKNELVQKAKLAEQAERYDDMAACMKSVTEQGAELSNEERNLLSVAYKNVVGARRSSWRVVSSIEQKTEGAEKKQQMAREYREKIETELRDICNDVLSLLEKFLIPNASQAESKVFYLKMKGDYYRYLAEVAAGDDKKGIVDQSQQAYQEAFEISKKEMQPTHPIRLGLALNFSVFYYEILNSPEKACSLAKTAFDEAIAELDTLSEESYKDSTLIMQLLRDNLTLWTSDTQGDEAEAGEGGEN
MCL1 BIM primary = inhibitors of human MCL1 binding to BIM-BH3 peptide | Q07820 | GST-MCL1 / FITC-Bim-BH3 fluorescence polarization | inhibition, % at 10.9 µM | 320,000 tested, 0.68% active | AID 2057;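 active means inhibition above the mean inhibition of all tested compounds plus 3 SD, set per campaign, cut at about 40% in these data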;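 further: 0% = DMSO wells and 100% = unlabeled Bim-BH3 peptide control; higher means more loss of mP so more displacement of Bim peptide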
BCLXL inh confirm = Bcl-xL (human) inhibition, MCL1 counter-screen confirmation. shares compounds with MCL1 BIM primary. GST-Bcl-xL / FITC-Bim BH3 peptide FP binding. inhibition, % at 10.9 µM. 1,700 tested, 54% active;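 active means inhibition above a cutoff equal to the mean inhibition of all tested compounds plus 3 SD, cut at about 30% in these data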;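 further: 0% = DMSO wells and 100% = unlabeled Bim BH3 control peptide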
MCL1 inh confirm = MCL1-BIM-BH3 interaction inhibition, confirmation | shares compounds with MCL1 BIM primary | GST-MCL1 / FITC-Bim-BH3 fluorescence polarization | inhibition, % at 10.9 µM | 1,700 tested, 61% active | AID 2168;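 active means inhibition above the average of all tested compounds plus 3 SD, cut at about 40% in these data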;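 further: 0% = DMSO wells and 100% = unlabeled Bim-BH3 control peptide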
Starred values were filed as active, the others as inactive; . = not tested or not shown; + = active, no number. This is a sample that favours compounds with a hit; in the whole collection about 2.6% have one here.

SMILES	Mcl1 Bid PPI	Mcl-1 Bim block	eIF4E 4G PPI	Mcl1-Noxa inh	14-3-3 Bad inh	MCL1 BIM primary	BCLXL inh confirm	MCL1 inh confirm
Cc1ccc(/C=N/n2c(-c3cccc(Cl)c3)n[nH]c2=S)o1	-36	.	-2	19	-2	-15	.	.
COc1cccc(/C=N/NC(=O)c2cc3cc([N+](=O)[O-])ccc3s2)c1O	84*	6	6	68*	61	45*	20	90*
COc1ccc(N/N=C(C)/C(=N/O)C(=O)Nc2ccccc2)cc1	-34	-1	-3	9	-7	5	.	.
CCCC(c1nnnn1Cc1ccc(OC)cc1)N1CCN(c2ccccc2OC)CC1 (configuration not stated)	2	0	2	18	45	10	.	.
CCOc1cc(C2C3=C(CCCC3=O)NC3=C2C(=O)CCC3)cc(Cl)c1O	-25	-3	3	37	-3	8	.	.
Cc1nc(N2CCN(C(=O)c3ccco3)CC2)c2oc3ccccc3c2n1	.	.	.	.	.	-5	.	.
CCN(CC)CCn1c2c(c(SCC(=O)NCc3ccccc3)nc1=O)CCC2	.	.	.	.	.	6	.	.
CN1C(=O)c2cccc3c(N(C)C)ccc(c23)C1=O	.	.	.	.	.	89*	31*	33
O=C(c1nc2n(n1)C(c1ccc(Cl)cc1)C=C(c1ccccc1)N2)N1CCOCC1 (configuration not stated)	-9	-4	0	-1	3	75*	71*	89*
O=C(CCN1C(=O)C2CC=C(Cl)CC2C1=O)N1CCCCC1 (configuration not stated)	-30	-1	-3	-2	-10	56*	56*	66*
Cc1c(N)cc(N)cc1C(=O)O	-149	.	-1	1	84*	166*	67*	44*
CC1(C)CC2CC(C)(CN2C(=O)COC(=O)c2ccccc2C(F)(F)F)C1 (configuration not stated)	.	.	.	.	.	7	.	.
O=C(NC(=S)N1CCCCCC1)c1ccc(Cl)cc1Cl	-2	-5	0	-4	-4	43*	11	6
CCOC(=O)C[C@H]1c2ccc(C(F)(F)F)cc2S(=O)(=O)N1c1cccc(OC)c1	.	.	.	.	.	41*	-5	43*
Oc1ccc(C2=Nn3c(nnc3-c3ccco3)SC2)cc1O	-2	33	-3	38	10	60*	29	73*
COC(=O)c1ccccc1NC(=O)c1noc2c1CCC2	-53	-4	15	70*	4	41*	15	49*
Cc1ccc(-c2nn(-c3ccccc3)cc2CO)o1	-28	-2	-6	16	-2	11	.	.
O=C(O)C1Nc2c(O)cc(Cl)c([N+](=O)[O-])c2C2C=CCC12 (configuration not stated)	97*	9	78*	105*	97*	101*	43*	101*
O=C1C(Nc2cccc(O)c2)=C(N2CCCCC2)C(=O)c2ccccc21	-62	3	6	30	-4	55*	19	37
O=C(N1CCN=C1SCc1cccnc1)C12CC3CC(CC(C3)C1)C2	-33	-4	-1	5	0	2	.	.
O=C(O)C1CCN(c2nc(-c3ccccc3)nc3c2oc2ccccc23)CC1	-3	-4	2	1	0	3	.	.
Cc1cc(-c2ccco2)c(C#N)c2nc3ccccc3n12	.	4	.	.	.	128*	127*	173*
c1cc(-c2nnc3n2CCCCC3)ccn1	-11	-1	-9	9	-15	84*	10	10
Cc1ccc(-c2ccc(/C=C(\C#N)C(=O)Nc3cc(C)nn3-c3ccccc3)o2)cc1	64*	-3	-14	.	35	+	+	+
Cc1ccccc1NC(=O)C1Cc2ccccc2C(=O)O1 (configuration not stated)	-9	1	2	-9	17	-3	.	.
SMILES	Mcl1 Bid PPI	Mcl-1 Bim block	eIF4E 4G PPI	Mcl1-Noxa inh	14-3-3 Bad inh	MCL1 BIM primary	BCLXL inh confirm	MCL1 inh confirm
CCCCCc1ccc(CC(=O)N2CCOCC2)cc1	.	.	.	.	.	10	.	.
C/C(=N/OCO/N=C(/C)c1ccc(F)cc1)c1ccc(F)cc1	14	-4	-3	11	3	3	.	.
O=C(c1ccc2nc(-c3ccco3)c(-c3ccco3)nc2c1)N1CCN(c2ncccn2)CC1	-47	8	9	100*	18	81*	35*	50*
COc1cc(SC)ccc1C(=O)Nc1ccc2ncccc2c1	.	.	.	.	.	-25	.	.
O=C(OCc1ccc(F)cc1)c1ccc2c(c1)-c1ccccc1C2=O	-16	-3	1	1	-4	7	.	.
COc1ccc(NC(=O)C2Cc3ccccc3CN2C(=O)c2ccccc2)cn1 (configuration not stated)	-28	-3	-3	1	5	77*	75*	93*
O=C(C[n+]1cc(Br)cc2ccccc21)c1ccc(Br)cc1	.	.	.	.	.	94*	55*	74*
O=C(O)c1ccc(COc2ccccc2/C=C2\NC(=O)N(Cc3ccc(F)cc3)C2=O)cc1	-14	0	3	26	-3	3	.	.
COCCNC(=O)c1cc2nc3c(c(C(F)(F)F)n2n1)CCc1ccccc1-3	-7	0	-1	-1	-8	49*	4	8
CN1/C(=C\C=N\NC(=O)c2ccc(O)cc2)C(C)(C)c2ccccc21	-98	-4	14	-3	-20	47*	-15	-28
COc1ccc(S(=O)(=O)N2CCN(C(=O)c3ccc4ccccc4n3)CC2)cc1	.	.	.	.	.	-1	.	.
O=C(Cn1c(=O)n(Cc2ccco2)c(=O)c2c3c(sc21)CCCCC3)c1ccccc1	-18	-4	3	41	-1	43*	20	32
O=CNc1ccc(S(=O)(=O)NCc2ccccc2)cc1	-8	1	-11	-2	-10	4	.	.
O=[N+]([O-])c1cc(CN2CCCC2)c2cccnc2c1O	10	-3	10	75*	-13	88*	14	94*
O=C(COc1cccc2ccccc12)N/N=C/c1ccccc1OCc1ccc(C(=O)O)cc1	-27	-1	2	33	-11	49*	6	39
Cc1nn(Cc2ccccc2)c(Cl)c1/C=C/C(=O)OC(C(=O)NC(N)=O)C(C)C (configuration not stated)	3	0	-2	9	-8	-9	.	.
O=C(N=Nc1c(O)[nH]c2ccccc12)c1cc(-c2cccs2)[nH]n1	-47	.	-22	46	50	43*	12	31
COC(=O)CCC(=O)OC1(C)C(=O)C=C2C=C(C3CC3)N(C3CC3)C=C2C1=O (configuration not stated)	-106	.	-2	20	-2	29	.	.

Compound activity (PubChem)
